Among the data in PubChem BioAssay (NCI) are growth inhibition values, retold here.

The panel holds about 79,000 compounds, 15% with a hit somewhere; the sample as a whole holds those more often. Values without a mark were called inactive. Active and inactive are the calls of the source. Cut-off read from the data, not from the text of the source: active = growth inhibition above about 70%; inactive = the rest.

The nature of experiment [1]: NCI Yeast Anticancer Drug Screen. Data for the rad50 strain (AID 155).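 Note: 0% = growth of vehicle-only cultures of the same strain.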 The settings on record: S. cerevisiae rad50 strain growth inhibition, active compounds read high. In short, it runs like this: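 Compounds were tested on a yeast strain with an engineered DNA damage repair alteration; the reported value is growth inhibition normalised to vehicle treatment.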
A short description of experiment [2]: NCI Yeast Anticancer Drug Screen. Data for the mec2-1 strain (AID 157). The settings on record: S. cerevisiae mec2-1 strain, active compounds read high. The method, boiled down:
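Strain: mec2-1 (DNA repair/cell cycle alteration). Compound exposure, then growth measured; inhibition expressed relative to vehicle.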

A short description of experiment [3]: NCI Yeast Anticancer Drug Screen. Data for the sgs1 mgt1 strain (AID 161).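 Note: 0% = growth of cultures given vehicle only.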 The settings on record: S. cerevisiae sgs1 mgt1 strain, active compounds read high. The method, boiled down: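 Mutant yeast exposed to compound; growth scored against vehicle-only wells.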
Experiment [4] can be described thus: NCI Yeast Anticancer Drug Screen. Data for the cln2 rad14 strain (AID 165).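 Note: 0% = growth equal to vehicle treated cultures.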 The settings on record: S. cerevisiae cln2 rad14 strain, active compounds read high. In short, it runs like this:
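Compounds are applied to the cln2 rad14 yeast strain, and growth is then compared with that of vehicle-treated cultures to give inhibition.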

Experiment [5] can be described thus: NCI Yeast Anticancer Drug Screen. Data for the bub3 strain (AID 167). Particulars: S. cerevisiae bub3 mutant strain, active compounds read high. The method, boiled down: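 Growth of a checkpoint-deficient yeast mutant is measured after compound exposure. Values represent inhibition relative to vehicle.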
Experiment [6] is described as follows: NCI Yeast Anticancer Drug Screen. Data for the mlh1 rad18 strain (AID 175). Particulars: S. cerevisiae mlh1 rad18 strain growth inhibition, active compounds read high. In short, it runs like this:
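Read-out is yeast growth inhibition, calculated against vehicle-only controls. The compound was applied to a strain engineered with DNA damage repair alterations.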

Setting [7] is: at 5.0 µM (retest, dose inferred, filed as 0.5).
The mark [8] stands for this setting: at 50.0 µM (retest, dose inferred, filed as 5.0).

`O=C(O)/C=C/C(=O)c1ccccc1`: the growth inhibition in experiment [1] (setting [7]) was 7%; in experiment [1] (setting [8]), 76% (active); in experiment [1] (at 50.0 µM), 15.1%; in experiment [2] (setting [7]), 5%; in experiment [2] (setting [8]), 72% (active); in experiment [2] (at 50.0 µM), 57.5%. Further, the growth inhibition in experiment [3] (setting [7]) is 3%; in experiment [3] (setting [8]), 66%; in experiment [3] (at 50.0 µM) it was 46.3%; in experiment [4] (setting [7]), -3%; in experiment [4] (setting [8]), 13%; in experiment [4] (at 50.0 µM), 3.6%. Further, the growth inhibition in experiment [5] (setting [7]) is -6%; in experiment [5] (setting [8]) it was 71% (active); in experiment [5] (at 50.0 µM) it was 67.2%; in experiment [6] (setting [7]), 6%; in experiment [6] (setting [8]) it was 80% (active); in experiment [6] (at 50.0 µM), 72% (active).

`CC(OC(=O)Nc1cccc(Cl)c1)c1ccccc1` (stereo not given): the growth inhibition in experiment [1] (setting [7]) was 18%; in experiment [1] (setting [8]) it was 99% (active); in experiment [1] (at 50.0 µM), 99.2% (active); in experiment [2] (setting [7]), 8%; in experiment [2] (setting [8]) it was 99% (active); in experiment [2] (at 50.0 µM) it was 99.5% (active). For the same compound, the growth inhibition in experiment [3] (setting [7]) is 12%; in experiment [3] (setting [8]), 99% (active); in experiment [3] (at 50.0 µM), 99.5% (active); in experiment [4] (setting [7]), 7%; in experiment [4] (setting [8]) it was 99% (active); in experiment [4] (at 50.0 µM), 99% (active). Further, the growth inhibition in experiment [5] (setting [7]) is 11%; in experiment [5] (setting [8]) it was 99% (active); in experiment [5] (at 50.0 µM) it was 99.7% (active); in experiment [6] (setting [7]), 11%; in experiment [6] (setting [8]) it was 99% (active); in experiment [6] (at 50.0 µM), 99.2% (active).

For the compound `COc1ccc2nc(-c3ccc(Cl)cc3)[nH]c2c1`, the growth inhibition in experiment [1] (setting [7]) was 1%; in experiment [1] (setting [8]) it was 88% (active); in experiment [1] (at 50.0 µM), 72.7% (active); in experiment [2] (setting [7]) it was -5%; in experiment [2] (setting [8]), 91% (active); in experiment [2] (at 50.0 µM) it was 74.9% (active). Further, the growth inhibition was -3% in experiment [3] (setting [7]); 90% (active) in experiment [3] (setting [8]); 80.5% (active) in experiment [3] (at 50.0 µM); -8% in experiment [4] (setting [7]); 47% in experiment [4] (setting [8]); -4% in experiment [4] (at 50.0 µM). Besides, the growth inhibition is 3% in experiment [5] (setting [7]); 90% (active) in experiment [5] (setting [8]); 94.2% (active) in experiment [5] (at 50.0 µM); -4% in experiment [6] (setting [7]); 78% (active) in experiment [6] (setting [8]); 60.3% in experiment [6] (at 50.0 µM).

Regarding `CC(C)N1C(=O)c2ccccc2S1(Cl)c1ccccc1` (stereo not given), the growth inhibition in experiment [1] (setting [7]) was 2%; in experiment [1] (setting [8]), 0%; in experiment [1] (at 50.0 µM), 97.5% (active); in experiment [2] (setting [7]), -6%; in experiment [2] (setting [8]), 6%; in experiment [2] (at 50.0 µM) it was 96.8% (active). The growth inhibition was 4% in experiment [3] (setting [7]); -3% in experiment [3] (setting [8]); 94.5% (active) in experiment [3] (at 50.0 µM); -2% in experiment [4] (setting [7]); 2% in experiment [4] (setting [8]); 88.2% (active) in experiment [4] (at 50.0 µM). The growth inhibition is -7% in experiment [5] (setting [7]); -6% in experiment [5] (setting [8]); 98.5% (active) in experiment [5] (at 50.0 µM); -2% in experiment [6] (setting [7]); 4% in experiment [6] (setting [8]); 98.3% (active) in experiment [6] (at 50.0 µM).

`CCCCCc1cccc(CC(=O)OCC)n1`: the growth inhibition in experiment [1] (setting [7]) is -161%; in experiment [1] (setting [8]), -149%; in experiment [1] (at 50.0 µM) it was -14.7%; in experiment [2] (setting [7]), -50%; in experiment [2] (setting [8]), -57%; in experiment [2] (at 50.0 µM), -15.3%. The growth inhibition in experiment [3] (setting [7]) is -66%; in experiment [3] (setting [8]), -69%; in experiment [3] (at 50.0 µM) it was -12.7%; in experiment [4] (setting [7]), -58%; in experiment [4] (setting [8]), -80%; in experiment [4] (at 50.0 µM) it was 26.9%. The growth inhibition in experiment [5] (setting [7]) was -66%; in experiment [5] (setting [8]) it was -42%; in experiment [5] (at 50.0 µM), -12.3%; in experiment [6] (setting [7]), -127%; in experiment [6] (setting [8]), -132%; in experiment [6] (at 50.0 µM), -6.15%.

`CCN(CC)CCCNc1cc(C)nc2c1ccc1c2ccc2c(NCCCN(CC)CC)cc(C)nc21`: the growth inhibition in experiment [1] (setting [7]) is -4%; in experiment [1] (setting [8]), 92% (active); in experiment [1] (at 50.0 µM), 61.9%; in experiment [2] (setting [7]) it was -2%; in experiment [2] (setting [8]), 75% (active); in experiment [2] (at 50.0 µM) it was 97.8% (active). Moreover, the growth inhibition in experiment [3] (setting [7]) was -1%; in experiment [3] (setting [8]), 78% (active); in experiment [3] (at 50.0 µM) it was 65.8%; in experiment [4] (setting [7]), -7%; in experiment [4] (setting [8]), 82% (active); in experiment [4] (at 50.0 µM) it was 73.7% (active). The growth inhibition in experiment [5] (setting [7]) was -4%; in experiment [5] (setting [8]) it was 97% (active); in experiment [5] (at 50.0 µM), 96.7% (active); in experiment [6] (setting [7]), -4%; in experiment [6] (setting [8]), 81% (active); in experiment [6] (at 50.0 µM), 94.2% (active).

Take `CC(C(=O)NN)C(O)C(C)(C)O` (stereo not given): the growth inhibition in experiment [1] (setting [7]) was 3%; in experiment [1] (setting [8]), -5%; in experiment [1] (at 50.0 µM), 58.7%; in experiment [2] (setting [7]), -5%; in experiment [2] (setting [8]) it was -10%; in experiment [2] (at 50.0 µM), 3.8%. The growth inhibition in experiment [3] (setting [7]) is 1%; in experiment [3] (setting [8]), 3%; in experiment [3] (at 50.0 µM), -7.4%; in experiment [4] (setting [7]), 1%; in experiment [4] (setting [8]) it was -9%; in experiment [4] (at 50.0 µM), -47.5%. Also, the growth inhibition in experiment [5] (setting [7]) was -2%; in experiment [5] (setting [8]), 1%; in experiment [5] (at 50.0 µM) it was -5.85%; in experiment [6] (setting [7]), 7%; in experiment [6] (setting [8]), 4%; in experiment [6] (at 50.0 µM), 6.05%.

With `Nc1nn2c(C(Br)Br)cc(C(Br)Br)nc2c1[N+](=O)[O-]`, the growth inhibition was 100% (active) in experiment [1] (setting [7]); 100% (active) in experiment [1] (setting [8]); 99.5% (active) in experiment [1] (at 50.0 µM); 100% (active) in experiment [2] (setting [7]); 100% (active) in experiment [2] (setting [8]); 99.5% (active) in experiment [2] (at 50.0 µM). Besides, the growth inhibition is 100% (active) in experiment [3] (setting [7]); 100% (active) in experiment [3] (setting [8]); 99.5% (active) in experiment [3] (at 50.0 µM); 99% (active) in experiment [4] (setting [7]); 99% (active) in experiment [4] (setting [8]); 99.4% (active) in experiment [4] (at 50.0 µM). In addition, the growth inhibition in experiment [5] (setting [7]) was 100% (active); in experiment [5] (setting [8]), 100% (active); in experiment [5] (at 50.0 µM), 99.5% (active); in experiment [6] (setting [7]), 100% (active); in experiment [6] (setting [8]), 100% (active); in experiment [6] (at 50.0 µM) it was 99.5% (active).

Take `CN(C)CC1CCC/C(=C\c2ccc(Cl)c(Cl)c2)C1=O` (stereo not given): the growth inhibition in experiment [1] (setting [7]) is 19%; in experiment [1] (setting [8]) it was 98% (active); in experiment [1] (at 50.0 µM) it was 69.3%; in experiment [2] (setting [7]), 9%; in experiment [2] (setting [8]) it was 98% (active); in experiment [2] (at 50.0 µM), 81.8% (active). In addition, the growth inhibition in experiment [3] (setting [7]) is -1%; in experiment [3] (setting [8]), 97% (active); in experiment [3] (at 50.0 µM) it was 86.5% (active); in experiment [4] (setting [7]) it was 7%; in experiment [4] (setting [8]) it was 97% (active); in experiment [4] (at 50.0 µM), 86.5% (active). Moreover, the growth inhibition in experiment [5] (setting [7]) was -22%; in experiment [5] (setting [8]), 98% (active); in experiment [5] (at 50.0 µM), 86% (active); in experiment [6] (setting [7]), 6%; in experiment [6] (setting [8]) it was 97% (active); in experiment [6] (at 50.0 µM), 89.3% (active).

As for `CCOCCNc1ncnc2c1cnn2C`, the growth inhibition in experiment [1] (setting [7]) is 2%; in experiment [1] (setting [8]), -5%; in experiment [1] (at 50.0 µM) it was -1.1%; in experiment [2] (setting [7]) it was -4%; in experiment [2] (setting [8]) it was -3%; in experiment [2] (at 50.0 µM) it was -18.4%. The growth inhibition in experiment [3] (setting [7]) is -16%; in experiment [3] (setting [8]), -6%; in experiment [3] (at 50.0 µM), 13.1%; in experiment [4] (setting [7]), -5%; in experiment [4] (setting [8]), -1%; in experiment [4] (at 50.0 µM), -0.35%. Moreover, the growth inhibition is 0% in experiment [5] (setting [7]); 2% in experiment [5] (setting [8]); 8% in experiment [5] (at 50.0 µM); 3% in experiment [6] (setting [7]); -1% in experiment [6] (setting [8]); 39% in experiment [6] (at 50.0 µM).
